# Measured values from the supplement of paper PMC11732987, “Enantioselective OTUD7B fragment discovery through chemoproteomics screening and high-throughput optimisation” (Communications Chemistry, 2025).
# Unmarked numbers belong to inactive results.
# Experiments:
# Test in all cases: log2 ratio of Biotin-Ahx-Ub-VS probe labelling (fragment/DMSO); higher = less target engagement (more negative = stronger competition), active = hit call of the paper (q ≤ 0.05, log2 ratio ≤ -1)
# Conditions in all cases: compound concentration: 200 uM; treatment time: 3 h
# [1] = target: T1, USP19 (UniProt O94966)
# T1 sequence (whole entry): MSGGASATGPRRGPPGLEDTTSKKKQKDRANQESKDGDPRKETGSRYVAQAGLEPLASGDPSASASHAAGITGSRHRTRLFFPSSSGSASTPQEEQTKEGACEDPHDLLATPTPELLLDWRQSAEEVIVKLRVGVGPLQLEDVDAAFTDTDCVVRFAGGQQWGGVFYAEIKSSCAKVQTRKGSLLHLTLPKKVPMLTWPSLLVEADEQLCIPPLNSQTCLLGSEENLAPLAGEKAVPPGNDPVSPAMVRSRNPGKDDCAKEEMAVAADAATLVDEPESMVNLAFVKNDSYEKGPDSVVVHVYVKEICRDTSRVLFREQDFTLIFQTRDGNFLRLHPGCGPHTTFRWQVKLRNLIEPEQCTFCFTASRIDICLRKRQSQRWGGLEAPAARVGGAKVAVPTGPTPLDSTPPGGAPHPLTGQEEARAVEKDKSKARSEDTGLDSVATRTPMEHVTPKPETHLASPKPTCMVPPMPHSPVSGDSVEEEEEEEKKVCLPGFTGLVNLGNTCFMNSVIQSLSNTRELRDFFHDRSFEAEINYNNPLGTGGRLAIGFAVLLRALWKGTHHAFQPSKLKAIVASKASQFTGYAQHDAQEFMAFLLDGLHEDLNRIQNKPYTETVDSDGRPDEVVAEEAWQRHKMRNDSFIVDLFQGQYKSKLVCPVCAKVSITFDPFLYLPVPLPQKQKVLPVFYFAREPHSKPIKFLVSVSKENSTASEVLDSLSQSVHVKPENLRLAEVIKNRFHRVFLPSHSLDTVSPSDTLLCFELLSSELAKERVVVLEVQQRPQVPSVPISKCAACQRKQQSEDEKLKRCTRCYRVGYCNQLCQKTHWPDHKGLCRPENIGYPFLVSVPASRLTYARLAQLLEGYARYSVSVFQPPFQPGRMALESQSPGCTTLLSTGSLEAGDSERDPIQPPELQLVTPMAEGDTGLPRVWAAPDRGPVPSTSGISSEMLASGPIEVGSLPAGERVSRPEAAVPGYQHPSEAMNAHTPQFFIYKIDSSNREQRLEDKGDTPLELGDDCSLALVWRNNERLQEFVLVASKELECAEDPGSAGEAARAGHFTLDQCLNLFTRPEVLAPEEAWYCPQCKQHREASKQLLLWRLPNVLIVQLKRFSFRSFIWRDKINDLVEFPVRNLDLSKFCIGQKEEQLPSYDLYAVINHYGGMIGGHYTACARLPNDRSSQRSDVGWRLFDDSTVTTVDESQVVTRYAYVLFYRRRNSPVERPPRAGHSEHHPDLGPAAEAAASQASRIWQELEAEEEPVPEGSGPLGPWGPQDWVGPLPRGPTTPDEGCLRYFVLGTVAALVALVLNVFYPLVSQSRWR
# How it was run: (§1)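 HEK293T lysate, 495 µg per sample in Tris/CHAPS/IGEPAL buffer with protease inhibitors, was treated in triplicate with fragment at 200 µM or vehicle for 3 h and then with Biotin-Ahx-Ub-VS at 0.5 µM final for 1 h. Labelled DUBs were NeutrAvidin-enriched, digested with LysC and trypsin, and run by diaPASEF LC-MS/MS. Spectronaut label-free quantities were global-median-normalised, and values are average log2 fragment/vehicle ratios by unpaired t-test on proteins with ≥2 unique peptides.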
# [2] = target: T2, USP22 (UniProt Q9UPT9)
# T2 sequence (whole entry): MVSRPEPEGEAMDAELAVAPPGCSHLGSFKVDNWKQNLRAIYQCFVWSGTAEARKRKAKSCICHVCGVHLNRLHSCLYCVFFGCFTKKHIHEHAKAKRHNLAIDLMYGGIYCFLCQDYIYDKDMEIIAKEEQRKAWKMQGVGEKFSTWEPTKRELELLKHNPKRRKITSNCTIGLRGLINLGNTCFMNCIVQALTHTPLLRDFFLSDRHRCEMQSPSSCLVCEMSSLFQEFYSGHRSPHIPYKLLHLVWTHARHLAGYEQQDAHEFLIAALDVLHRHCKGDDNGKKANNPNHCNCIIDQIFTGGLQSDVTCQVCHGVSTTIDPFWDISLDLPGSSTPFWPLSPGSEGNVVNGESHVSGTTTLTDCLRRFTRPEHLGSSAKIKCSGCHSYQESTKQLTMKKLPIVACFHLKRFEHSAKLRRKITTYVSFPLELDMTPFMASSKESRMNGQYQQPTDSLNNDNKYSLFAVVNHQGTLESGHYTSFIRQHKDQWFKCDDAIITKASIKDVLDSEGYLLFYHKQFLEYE
# How it was run: as §1
# [3] = target: USP24 (UniProt Q9UPU5)
# How it was run: as §1
# [4] = target: T3, USP25 (UniProt Q9UHP3)
# T3 sequence (whole entry): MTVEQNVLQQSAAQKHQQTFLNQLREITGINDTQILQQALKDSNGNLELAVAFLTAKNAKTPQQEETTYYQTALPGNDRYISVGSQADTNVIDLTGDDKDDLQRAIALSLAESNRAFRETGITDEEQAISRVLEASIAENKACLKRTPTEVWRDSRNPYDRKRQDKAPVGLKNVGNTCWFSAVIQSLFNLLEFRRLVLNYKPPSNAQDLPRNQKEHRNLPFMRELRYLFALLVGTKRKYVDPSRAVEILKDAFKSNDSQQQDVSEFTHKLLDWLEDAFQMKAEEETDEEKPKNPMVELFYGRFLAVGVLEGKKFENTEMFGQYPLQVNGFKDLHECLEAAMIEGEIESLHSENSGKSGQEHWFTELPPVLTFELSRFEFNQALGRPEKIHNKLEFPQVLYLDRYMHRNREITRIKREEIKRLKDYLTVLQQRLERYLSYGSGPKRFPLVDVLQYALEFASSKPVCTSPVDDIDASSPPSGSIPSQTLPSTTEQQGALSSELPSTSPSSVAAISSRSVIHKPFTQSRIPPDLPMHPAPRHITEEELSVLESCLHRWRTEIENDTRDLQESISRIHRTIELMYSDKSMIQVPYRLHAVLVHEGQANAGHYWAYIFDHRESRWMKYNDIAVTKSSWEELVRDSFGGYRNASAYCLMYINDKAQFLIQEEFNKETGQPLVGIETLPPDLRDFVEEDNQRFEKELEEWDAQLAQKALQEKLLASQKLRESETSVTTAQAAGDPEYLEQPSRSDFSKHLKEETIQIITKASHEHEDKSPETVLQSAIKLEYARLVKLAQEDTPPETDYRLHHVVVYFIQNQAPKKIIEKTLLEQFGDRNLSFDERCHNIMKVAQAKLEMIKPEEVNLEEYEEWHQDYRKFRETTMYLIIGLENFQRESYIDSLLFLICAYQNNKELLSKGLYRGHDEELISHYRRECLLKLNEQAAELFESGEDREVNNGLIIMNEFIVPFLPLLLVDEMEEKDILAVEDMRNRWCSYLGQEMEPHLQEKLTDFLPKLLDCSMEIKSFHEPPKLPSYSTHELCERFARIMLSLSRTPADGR
# How it was run: as §1
# [5] = target: T4, USP28 (UniProt Q96RU2)
# T4 sequence (whole entry): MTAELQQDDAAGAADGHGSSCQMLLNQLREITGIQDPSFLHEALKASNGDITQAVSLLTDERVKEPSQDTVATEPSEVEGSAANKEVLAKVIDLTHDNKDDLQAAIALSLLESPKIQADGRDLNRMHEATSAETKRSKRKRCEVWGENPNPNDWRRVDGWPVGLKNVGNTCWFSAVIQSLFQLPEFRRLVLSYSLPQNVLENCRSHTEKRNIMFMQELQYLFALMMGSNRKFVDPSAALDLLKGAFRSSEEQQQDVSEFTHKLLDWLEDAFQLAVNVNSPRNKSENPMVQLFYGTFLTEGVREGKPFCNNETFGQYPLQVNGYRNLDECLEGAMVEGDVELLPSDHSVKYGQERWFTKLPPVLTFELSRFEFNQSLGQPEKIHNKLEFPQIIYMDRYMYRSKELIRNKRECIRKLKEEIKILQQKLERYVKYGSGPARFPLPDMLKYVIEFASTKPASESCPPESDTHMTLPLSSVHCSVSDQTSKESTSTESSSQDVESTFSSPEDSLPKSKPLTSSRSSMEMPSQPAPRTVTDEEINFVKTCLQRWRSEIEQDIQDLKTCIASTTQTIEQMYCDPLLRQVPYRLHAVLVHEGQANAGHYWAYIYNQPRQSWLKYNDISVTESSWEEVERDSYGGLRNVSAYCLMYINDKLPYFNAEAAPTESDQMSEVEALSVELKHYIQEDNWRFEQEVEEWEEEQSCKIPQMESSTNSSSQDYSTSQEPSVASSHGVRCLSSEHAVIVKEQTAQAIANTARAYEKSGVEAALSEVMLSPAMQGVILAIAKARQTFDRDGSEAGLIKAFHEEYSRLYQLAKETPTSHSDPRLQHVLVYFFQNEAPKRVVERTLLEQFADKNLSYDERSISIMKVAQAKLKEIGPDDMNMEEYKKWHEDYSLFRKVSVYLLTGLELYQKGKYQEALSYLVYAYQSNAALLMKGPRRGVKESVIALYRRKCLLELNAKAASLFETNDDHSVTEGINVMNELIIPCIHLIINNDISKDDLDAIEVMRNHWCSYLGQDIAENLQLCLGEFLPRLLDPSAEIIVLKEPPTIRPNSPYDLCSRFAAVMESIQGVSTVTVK
# How it was run: as §1
# Chain of USP24 (Q9UPU5 whole entry): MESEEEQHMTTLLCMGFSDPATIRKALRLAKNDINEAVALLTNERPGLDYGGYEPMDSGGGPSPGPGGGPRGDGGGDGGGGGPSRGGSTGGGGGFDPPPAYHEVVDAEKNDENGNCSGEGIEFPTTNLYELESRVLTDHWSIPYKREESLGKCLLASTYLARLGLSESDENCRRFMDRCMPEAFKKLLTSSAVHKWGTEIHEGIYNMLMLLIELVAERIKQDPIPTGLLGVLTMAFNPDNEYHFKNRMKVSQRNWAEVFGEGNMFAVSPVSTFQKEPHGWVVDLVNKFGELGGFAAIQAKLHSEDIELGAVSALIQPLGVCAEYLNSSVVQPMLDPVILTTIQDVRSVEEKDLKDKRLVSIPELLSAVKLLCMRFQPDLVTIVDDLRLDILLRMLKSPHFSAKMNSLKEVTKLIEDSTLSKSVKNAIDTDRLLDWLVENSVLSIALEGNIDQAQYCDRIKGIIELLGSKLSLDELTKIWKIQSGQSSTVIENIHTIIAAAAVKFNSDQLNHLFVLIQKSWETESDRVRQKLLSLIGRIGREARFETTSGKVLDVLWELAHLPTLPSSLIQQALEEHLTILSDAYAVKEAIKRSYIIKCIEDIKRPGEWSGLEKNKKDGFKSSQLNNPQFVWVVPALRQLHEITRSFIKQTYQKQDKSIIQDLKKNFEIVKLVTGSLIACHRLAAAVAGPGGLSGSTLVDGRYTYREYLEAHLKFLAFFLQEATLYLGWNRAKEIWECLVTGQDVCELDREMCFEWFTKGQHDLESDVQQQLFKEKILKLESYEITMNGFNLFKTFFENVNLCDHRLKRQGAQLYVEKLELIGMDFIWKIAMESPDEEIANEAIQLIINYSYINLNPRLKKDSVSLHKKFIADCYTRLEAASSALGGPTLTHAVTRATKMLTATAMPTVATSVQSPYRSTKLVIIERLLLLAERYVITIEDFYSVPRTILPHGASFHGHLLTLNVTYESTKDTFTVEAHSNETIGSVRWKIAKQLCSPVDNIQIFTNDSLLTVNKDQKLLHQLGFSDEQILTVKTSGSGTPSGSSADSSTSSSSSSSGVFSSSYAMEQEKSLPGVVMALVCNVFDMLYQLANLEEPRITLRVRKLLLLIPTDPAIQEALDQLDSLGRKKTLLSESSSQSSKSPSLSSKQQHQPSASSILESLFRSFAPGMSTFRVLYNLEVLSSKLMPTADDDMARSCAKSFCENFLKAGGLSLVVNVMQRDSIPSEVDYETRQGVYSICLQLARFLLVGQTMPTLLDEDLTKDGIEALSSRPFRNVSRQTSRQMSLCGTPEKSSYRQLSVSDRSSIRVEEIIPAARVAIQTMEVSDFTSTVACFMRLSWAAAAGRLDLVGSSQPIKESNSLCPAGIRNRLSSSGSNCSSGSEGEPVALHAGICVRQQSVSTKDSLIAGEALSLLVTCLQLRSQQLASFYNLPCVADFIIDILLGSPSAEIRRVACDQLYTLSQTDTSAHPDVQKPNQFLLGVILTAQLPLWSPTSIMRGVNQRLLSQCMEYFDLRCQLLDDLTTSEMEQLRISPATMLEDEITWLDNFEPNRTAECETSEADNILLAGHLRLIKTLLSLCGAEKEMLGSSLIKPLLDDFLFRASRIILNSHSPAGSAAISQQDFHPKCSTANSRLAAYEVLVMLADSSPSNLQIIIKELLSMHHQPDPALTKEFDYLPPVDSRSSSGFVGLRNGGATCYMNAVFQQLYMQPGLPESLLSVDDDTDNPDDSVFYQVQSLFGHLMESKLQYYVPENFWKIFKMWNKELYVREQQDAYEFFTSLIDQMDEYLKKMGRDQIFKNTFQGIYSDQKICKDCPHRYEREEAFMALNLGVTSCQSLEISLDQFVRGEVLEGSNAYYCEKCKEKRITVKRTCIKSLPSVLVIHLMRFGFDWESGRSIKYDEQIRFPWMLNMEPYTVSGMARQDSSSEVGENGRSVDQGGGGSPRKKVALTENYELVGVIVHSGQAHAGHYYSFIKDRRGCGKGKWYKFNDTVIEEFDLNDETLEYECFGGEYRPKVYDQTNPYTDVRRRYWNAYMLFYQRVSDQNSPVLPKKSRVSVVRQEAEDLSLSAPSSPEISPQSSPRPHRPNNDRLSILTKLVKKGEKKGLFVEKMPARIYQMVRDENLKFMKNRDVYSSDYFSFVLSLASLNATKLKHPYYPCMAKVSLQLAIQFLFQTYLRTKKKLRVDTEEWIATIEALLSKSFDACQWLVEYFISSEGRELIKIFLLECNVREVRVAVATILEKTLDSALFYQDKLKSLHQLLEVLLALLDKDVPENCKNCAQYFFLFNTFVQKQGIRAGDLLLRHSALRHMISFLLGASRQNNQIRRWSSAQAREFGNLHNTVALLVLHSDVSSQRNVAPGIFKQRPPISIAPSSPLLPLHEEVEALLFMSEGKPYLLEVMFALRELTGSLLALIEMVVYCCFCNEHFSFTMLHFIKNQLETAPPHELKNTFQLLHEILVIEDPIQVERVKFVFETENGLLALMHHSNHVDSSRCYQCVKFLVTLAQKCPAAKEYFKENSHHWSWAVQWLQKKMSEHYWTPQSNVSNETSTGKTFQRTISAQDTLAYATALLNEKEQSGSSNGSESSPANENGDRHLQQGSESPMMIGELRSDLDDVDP
smiles,measurement,setting,value
O=C(CCl)Nc1cc2c(cc1Cl)OCCO2,log2 ratio of Biotin-Ahx-Ub-VS probe labelling,[1],0.00638
same,log2 ratio of Biotin-Ahx-Ub-VS probe labelling,[2],-0.112
same,log2 ratio of Biotin-Ahx-Ub-VS probe labelling,[3],-0.0527
same,log2 ratio of Biotin-Ahx-Ub-VS probe labelling,[4],-1.52 (active)
same,log2 ratio of Biotin-Ahx-Ub-VS probe labelling,[5],-1.81 (active)
